About 83,000 compounds went through this panel and 20% of them were active in at least one assay; those are over-represented in the sample as a whole.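 For each line, cells grew in 96-well plates with the test compound present at a single concentration for 48 hours.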 Values without a mark were called inactive. Activity calls are given as the source filed them. Rule for the calls: active = growth percent below 10; inactive = the rest.

From PubChem BioAssay (NCI) come the findings set out here.

Common to all, as to assay: NCI-60 one-dose screen, 48 h (100 = growth as untreated, 0 = no growth, -100 = all killed)
Holding throughout (settings): 10 µM unless noted

Assay [1] deals with NCI-H23 lung.
The subject of assay [2] is NCI-H226 lung.
Assay [3] deals with NCI-H322M lung.
For assay [4], the system named is HOP-62 NSCLC.
The test system of assay [5] is NCI-H460 lung.
Assay [6] deals with HOP-92 NSCLC.
The subject of assay [7] is NCI-H522 lung.
Assay [8] deals with A549/ATCC NSCLC.
In assay [9] the test system is 786-0 renal.
The subject of assay [10] is COLO 205 colon.

Consider `COc1ccc(/C=C2\COc3ccc(O)cc3C2=O)c(OC)c1OC`, for which the growth was 89.5% in [1]; 99% in assay [2]; 95.8% in assay [3]; 80.9% in [4]; 84.8% in assay [5]; 102% in assay [6]. The growth in [7] is 55.6%; in assay [8] it was 92.4%; in [9] it was 87.7%; in assay [10], 102%.
Take `CCOC(=O)C1=C(NC)OCC1=O`: the growth is 99.9% in assay [1]; 96.3% in [2]; 100% in assay [3]; 100% in [4]; 101% in assay [5]; 83.5% in assay [6]. For the same molecule, the growth in [7] is 96.7%; in assay [8], 90.9%; in [9], 106%; in assay [10] it was 112%.
With `CCCC(O)Cn1ncc(C(=O)OCC)c1NC(=O)NCc1ccccc1F` (stereo not given), the growth in assay [1] was 81.1%; in assay [2] it was 96.8%; in [3] it was 95.6%; in [4], 105%; in [5], 97.8%; in [6] it was 92.1%. The growth is 57% in [7], 82.4% in assay [8], 95.6% in assay [9] and 116% in assay [10].
For the molecule `C#CCOc1ccc2ncnc(Nc3cccc(NC(=O)C=C)c3)c2c1`, the growth in assay [1] is 80.7%; in assay [2], 76.2%; in assay [3], 61.1%; in assay [4] it was 63.6%; in [5], 65.1%; in assay [6], 66.1%. The growth is 50.3% in [7], 56.4% in assay [8], 56.4% in assay [9] and 87.5% in assay [10].
With `O=C1c2c(c3c4ccccc4[nH]c3c3ccc4ccccc4c23)C(=O)N1CCN1CCCCC1`, the growth in assay [1] was 30.5%; in [2], 67.5%; in [3], 61.1%; in [4] it was -11.9% (active); in assay [5], 4.88% (active); in [6] it was 53%. The growth is 38% in assay [7], 32.3% in assay [8], 26% in assay [9] and 47% in [10].
On to `CCCCN1C(=O)/C(=c2\sc3n(c2=O)C2C(NN=3)N(CC)C(=O)N2CC)c2ccccc21` (stereo not given), for which the growth was 25% in assay [1]; 51.1% in assay [2]; 52.9% in assay [3]; 18% in assay [4]; 3.01% (active) in assay [5]; 26.8% in assay [6]. Also, the growth in [7] is -15.2% (active); in assay [8] it was 7.06% (active); in [9] it was 22.1%; in [10] it was 1.59% (active).
`Cc1nn(-c2ccccc2)c(Oc2ccccn2)c1-c1nc2ccccc2s1`: the growth in assay [1] is 87.7%; in assay [2], 93.8%; in assay [3], 93.3%; in [4] it was 112%; in assay [5], 106%; in assay [6], 80.9%. The growth in assay [7] was 82.2%; in assay [8], 92.9%; in assay [9], 104%; in assay [10], 110%.
For the molecule `N#Cc1c(N)nnn1Cc1cc(=O)oc2c1ccc1ccccc12`, the growth in [1] is 93.2%; in assay [2], 83.9%; in assay [3], 102%; in assay [4], 101%; in assay [5], 101%; in [6] it was 87.8%. The growth in [7] was 78.1%; in assay [8], 91.1%; in assay [9] it was 102%; in assay [10] it was 112%.
Turning to `CN1CCN(C(=O)c2ccc(NC(=O)Nc3ccc(-c4nc(N5CCOCC5)c5cccn5n4)cc3)cc2)CC1`, the growth in assay [1] is 15.4%; in [2], -6.51% (active); in assay [3] it was -12% (active); in assay [4], -13.5% (active); in assay [5], 7.17% (active); in assay [6], -28.6% (active). Further, the growth is 12.4% in [7], 1.15% (active) in assay [8], -20.1% (active) in assay [9] and -11.4% (active) in assay [10].
Consider `CN(C)CCCC1(c2ccc(F)cc2)OCc2cc(-c3cccc4[nH]ccc34)ccc21` (stereo not given), for which the growth is 75.2% in [1]; 65.7% in [2]; 61.5% in [3]; 16.2% in assay [4]; -23.3% (active) in assay [5]; 30.6% in [6]. In addition, the growth is 28% in assay [7], 28.3% in assay [8], 37% in assay [9] and -64.2% (active) in assay [10].
With `Cc1cccc2c1NC(=O)C2(c1ccc(O)cc1)c1ccc(O)cc1`, the growth in assay [1] is 38%; in assay [2] it was 25.2%; in assay [3] it was 10.1%; in [4], 92%; in [5], 103%; in assay [6], 48.7%. In addition, the growth in assay [7] was 61.4%; in [8], 71.6%; in assay [9], 94.8%; in [10] it was -4.74% (active).
With `C1=C(N2CCCC2)CCC1`, the growth is 100% in assay [1]; 109% in assay [2]; 109% in assay [3]; 103% in assay [4]; 93.2% in assay [5]; 65.8% in assay [6]. For the same molecule, the growth in assay [7] is 94.6%; in [8] it was 99%; in assay [9] it was 105%; in assay [10] it was 124%.
Turning to `CC(C)(C)c1cc(-c2nc3ccc(N4CCN(S(C)(=O)=O)CC4)cc3[nH]2)cc(C(C)(C)C)c1O`, the growth in [1] is 96.2%; in assay [2], 91.9%; in assay [3], 100%; in [4], 76.7%; in assay [5], 90.6%; in [6], 85.6%. In addition, the growth is 78.1% in assay [7], 83.4% in assay [8], 101% in assay [9] and 101% in assay [10].
For the molecule `O=C(c1ccc(-c2ccccc2)cc1)c1ccc([N+](=O)[O-])cc1`, the growth in [1] is 103%; in [2] it was 98.5%; in assay [3], 115%; in assay [4], 111%; in [5] it was 109%; in assay [6] it was 90.6%. Also, the growth in assay [7] was 89.5%; in [8] it was 114%; in assay [9], 99.9%; in assay [10], 111%.
Turning to `O=C(Nc1ccc(-c2nc(N3CCOCC3)c3cccn3n2)cc1)Nc1cccnc1`, the growth was 17.2% in assay [1]; -5.75% (active) in assay [2]; 0.902% (active) in assay [3]; -3.37% (active) in assay [4]; 7.47% (active) in [5]; -22.5% (active) in assay [6]. The growth in assay [7] is 4.32% (active); in assay [8] it was 0.989% (active); in [9], -12.7% (active); in assay [10], 6.07% (active).
As for `COc1ccc(-c2nnc3n(C)c(=O)c4ccccc4n23)cc1N`, the growth in assay [1] is 46.6%; in [2] it was 70.1%; in assay [3] it was 39.5%; in [4], 23.3%; in assay [5] it was 13.6%; in assay [6] it was 49.9%. Also, the growth in assay [7] is 18.8%; in [8], 28.6%; in [9] it was 23%; in assay [10], -22.2% (active).
As to `c1cc2[nH]ncc2cc1-c1nc2ccc3[nH]ncc3c2c2c1CCCC2`, the growth in [1] is 12.9%; in assay [2], 29.4%; in assay [3], 23.7%; in assay [4], 22.7%; in assay [5], 13.6%; in assay [6], 16.9%. For the same molecule, the growth in assay [7] was -28.2% (active); in assay [8] it was 5.84% (active); in assay [9], 19.7%; in assay [10], 3.57% (active).
Regarding `O=C1c2cccnc2C(=O)c2c1c(C(=O)NCCn1ccnc1)c1ccccn21`, the growth in assay [1] is 5.02% (active); in assay [2], 51.5%; in [3], 22.3%; in assay [4] it was 14%; in [5], -41.3% (active); in [6] it was 56.3%. The growth in assay [7] is -9.62% (active); in assay [8], 1.78% (active); in [9] it was 49%; in assay [10], -27.6% (active).
In the case of `COc1ccc2nc3ccc(OC)cc3c(SCCCN)c2c1`, the growth in [1] is 74.5%; in [2], 97.8%; in assay [3], 114%; in assay [4], 79.8%; in [5] it was 110%; in assay [6] it was 43.6%. In addition, the growth in assay [7] was 57.7%; in assay [8], 79.6%; in assay [9], 49%; in assay [10] it was 48.9%.
For the molecule `O=C(CCCCC1CCSS1)Nc1ncnc2n[nH]c(-c3ccc(Oc4ccccc4)cc3)c12` (stereo not given), the growth in assay [1] is 59.2%; in assay [2], 94.2%; in assay [3] it was 79.5%; in assay [4], 65.6%; in assay [5], 2.83% (active); in [6] it was 97.9%. In addition, the growth in [7] is 70.3%; in assay [8] it was 37%; in assay [9], 117%; in [10], 88.9%.
In the case of `Cc1nnc(NC(=O)c2nc(S(=O)(=O)Cc3ccc(F)cc3)ncc2Cl)s1`, the growth was 90.5% in assay [1]; 98.7% in assay [2]; 93.8% in assay [3]; 86.1% in [4]; 105% in assay [5]; -85.7% (active) in assay [6]. Besides, the growth in [7] is -67.3% (active); in assay [8], 79.3%; in assay [9], 48.3%; in assay [10] it was -18.8% (active).
As to `COc1ccc(CC(C#N)c2cc3ccccc3[nH]2)cc1` (stereo not given), the growth in [1] is 87.1%; in [2], 90.6%; in [3] it was 92.9%; in assay [4], 89%; in [5] it was 97.2%; in assay [6], 49.7%. For the same molecule, the growth in assay [7] was 84.3%; in assay [8], 86.3%; in [9] it was 94.7%; in assay [10] it was 99.8%.
Consider `CC(C)(C)n1cc(-c2ccnc(NCCCNS(=O)(=O)c3ccc(F)cc3)c2)c(-c2cccc(F)c2)n1`, for which the growth in [1] is 67.5%; in assay [2], 60.1%; in assay [3] it was 91.3%; in assay [4] it was 92.2%; in [5], 36.1%; in [6], 67.5%. The growth is 57.2% in [7], 43.5% in assay [8], 66.7% in [9] and 32.6% in assay [10].
`COC(=O)c1c2c(c(C)[n+]([O-])c1C)C(=O)C(NCc1ccc(Cl)cc1)=CC2=O`: the growth in [1] is 59%; in assay [2], 92.6%; in assay [3], 64.3%; in [4], 78.2%; in [5] it was 51.8%; in assay [6], 107%. Moreover, the growth in [7] was 42%; in assay [8] it was 66.9%; in [9], 74%; in assay [10], 9.79% (active).
Consider `CC1(C)CC[C@]2(c3nnc(-c4ccncc4)o3)CC[C@H]3C(=CC[C@H]4[C@@]3(C)CC[C@H]3C(C)(C)C(=O)CC[C@]43C)[C@@H]2C1`, for which the growth was 71.7% in [1]; 60.6% in assay [2]; 94.4% in [3]; 85.7% in assay [4]; 40.4% in assay [5]; 76% in assay [6]. Besides, the growth was 64.2% in assay [7], 73.9% in assay [8], 66.3% in assay [9] and 67.9% in assay [10].
In the case of `COc1cnc2c(c1)C(=O)c1c-2n(CCCNCCO)c(=O)c2ccncc12`, the growth in assay [1] was 1.25% (active); in [2] it was -43.9% (active); in [3] it was -2.47% (active); in [4], 9.4% (active); in assay [5], -41.6% (active); in [6], 20.8%. For the same molecule, the growth is -30.2% (active) in [7], 7.92% (active) in assay [8], 12.3% in [9] and -15.7% (active) in [10].
